Assay in all cases: NCI-60 one-dose screen, 48 h (100 = growth as untreated, 0 = no growth, -100 = all killed)
Conditions in all cases: 10 µM unless noted

Assay [1] has as its system HCT-15 colon.
The test system of assay [2] is HT29 colon.
Assay [3] deals with SNB-75 CNS.
Assay [4] deals with SNB-19 CNS.
Assay [5] relates to U251 CNS.
Assay [6] concerns PC-3 prostate.
The test system of assay [7] is SK-MEL-5 melanoma.
Assay [8] has as its system UACC-62 melanoma.
Assay [9] deals with LOX IMVI melanoma.
Assay [10] has as its system SK-MEL-28 melanoma.

Structures are written as SMILES. About 83,000 compounds went through this panel and 20% of them were active in at least one assay; those are over-represented in the sample as a whole.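 The test compound was applied at a single concentration to cells in 96-well plates for 48 hours, and percent growth was recorded.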 Values without a mark were called inactive. Calls of active or inactive are those of the source. The calls were made as follows: active = growth percent below 10; inactive = the rest.

In the case of `COc1cc2ncnc(Oc3ccc(NC(=O)Nc4ccc(C5(C#N)CCCC5)cc4)c4ccccc34)c2cc1OC`, the growth in [1] is 74.5%; in [2], 35%; in [3], 36.1%; in [4] it was 36.7%; in [5], -49.3% (active); in assay [6], 56.8%. For the same molecule, the growth was 50.2% in assay [7], 40% in [8], 47.7% in assay [9] and 64.1% in assay [10].

On to `Cc1cn(-c2nc3c(c(NCc4ccccc4)n2)COCC3)c2cccc(C(N)=O)c12`, for which the growth is 81.9% [0.5 µM] in assay [1]; 63.4% [0.5 µM] in [2]; 107% [0.5 µM] in assay [3]; 97.4% [0.5 µM] in assay [4]; 93.5% [0.5 µM] in assay [5]; 83.8% [0.5 µM] in assay [6]. The growth in assay [7] was -20.3% [0.5 µM] (active); in assay [8] it was 44.3% [0.5 µM]; in assay [9], 16.3% [0.5 µM]; in assay [10], 96.5% [0.5 µM].

On to `CCn1cc(/C=C2\Oc3cc(OCC#N)ccc3C2=O)c2cc(OC)ccc21`, for which the growth is 21.5% in [1]; 5.44% (active) in [2]; 19.1% in assay [3]; 29.8% in assay [4]; 24.2% in assay [5]; 16.7% in assay [6]. The growth was 24.6% in assay [7], 44.6% in [8], 33.1% in assay [9] and 70.5% in [10].

Regarding `CO[C@H]1/C=C/C=C/C=C/C[C@H](OC(=O)[C@@H](C)NC(=O)C2CCCCC2)[C@H](C)[C@@H](O)/C(C)=C\CCC2=CC(=O)C=C(NC(=O)C1)C2=O`, the growth was 6.39% (active) in assay [1]; -28.8% (active) in [2]; -20.2% (active) in [3]; 2.4% (active) in [4]; -19.6% (active) in assay [5]; -2.95% (active) in assay [6]. Moreover, the growth was -57% (active) in assay [7], 2.09% (active) in assay [8], -38.8% (active) in [9] and -3.36% (active) in [10].

Turning to `CC1(C)N=C(N)N=C(N)N1c1cccc(CCCCc2ccccc2)c1`, the growth is 37.1% in assay [1]; -5.08% (active) in assay [2]; -5.66% (active) in [3]; 17.2% in [4]; 11.5% in assay [5]; -30% (active) in assay [6]. For the same molecule, the growth in assay [7] was -96.7% (active); in [8] it was -9.07% (active); in assay [9], 13.2%; in assay [10], 42.6%.

As to `O=C1OC(N(Cc2ccc(Cl)cc2)c2ccccc2)c2ccccc21` (stereo not given), the growth in [1] was 104%; in assay [2], 87.4%; in assay [3] it was 115%; in [4], 96.7%; in assay [5], 100%; in assay [6], 98.2%. For the same molecule, the growth in [7] was 101%; in assay [8], 93.9%; in [9] it was 98.9%; in [10], 111%.

With `COc1cc(C(=O)NNC(=O)c2ccccc2C(=O)O)cc(OC)c1OC`, the growth in [1] is 31.8%; in assay [2] it was 20.8%; in assay [3], 86.3%; in assay [4], 49.6%; in [5] it was 39.7%; in assay [6], 54.7%. Further, the growth is 38.2% in assay [7], 39.8% in assay [8], 16.9% in [9] and 75.6% in assay [10].

In the case of `Cc1ccc(NC(=O)CN2CCOCC2)cc1Cl`, the growth in [1] is 102%; in [2] it was 80.6%; in assay [3] it was 97.4%; in assay [4] it was 94.8%; in assay [5] it was 97.7%; in [6], 74.7%. Also, the growth was 95.6% in [7], 92.7% in [8], 101% in assay [9] and 104% in assay [10].

For the molecule `NC(=NCCCOc1ccc(F)cc1)Nc1ccc(Cl)c(Cl)c1`, the growth in assay [1] was 75.6%; in assay [2] it was 31.7%; in assay [3], 57.8%; in assay [4], 77%; in assay [5], 69.8%; in assay [6], 63.9%. Besides, the growth in assay [7] is 51.4%; in assay [8], 78.6%; in [9] it was 55.9%; in assay [10] it was 94.3%.

With `COc1ccc(-c2nnc(SCC(=O)Nc3ccc(C(=O)/C=C/c4ccc(Cl)cc4)cc3)o2)cc1OC`, the growth in assay [1] is 81.3%; in assay [2], 89.8%; in assay [3] it was 71.4%; in assay [4], 84.6%; in [5], 88.5%; in assay [6], 84.6%. The growth in [7] was 56.7%; in assay [8] it was 62.7%; in assay [9] it was 79%; in assay [10] it was 82.2%.

Regarding `CN(C)c1ccc(/C=N/N=C(N)N)cc1`, the growth in assay [1] is 49%; in assay [2], 26.4%; in assay [3], 66.5%; in assay [4], 74.2%; in assay [5], 60.2%; in assay [6], 83.8%. For the same molecule, the growth in assay [7] was 47.3%; in [8] it was 72.7%; in [9], 70.5%; in [10] it was 81.7%.

`CC(NCCC(c1ccccc1)c1ccccc1)c1ccccc1` (stereo not given): the growth in assay [1] is 75%; in assay [2] it was 13.1%; in assay [3], 87.3%; in assay [4] it was 90.7%; in assay [5] it was 61.1%; in [6] it was 48%. Also, the growth in [7] is 85.8%; in assay [8], 93.3%; in assay [9], 74.6%; in assay [10], 75.5%.

On to `Cc1cc2c(cc1C)N(C(=O)CCl)CCN2C(=O)CCl`, for which the growth is -64% (active) in [1]; -73% (active) in assay [2]; -94% (active) in assay [3]; 39.6% in assay [4]; -84.3% (active) in assay [5]; -70.2% (active) in assay [6]. Also, the growth in assay [7] is -97.6% (active); in assay [8], -43.1% (active); in assay [9], -89.3% (active); in [10], -49.5% (active).

Source of the values: PubChem BioAssay (NCI).
